Screening data: PubChem, The Scripps Research Institute Molecular Screening Center
GAA850 FXN act – FXN promoter activators, primary screen, cell-based, luciferase luminescence, HEK293 lucGAA850. 0.56% of 360,000 active. HEK293 lucGAA850 FXN promoter luciferase reporter, 24 h; percent of 10 µM SAHA response. activation, % at 6 µM;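 active = activation above the average of all compounds screened plus 3 SD, cutoff fixed separately per campaign, cut at about 7.5% in these data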;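 also: 0% = DMSO wells and 100% = 10 µM SAHA wells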
hcDAF-12 act – H. contortus DAF-12 nuclear receptor activators, primary screen, cell-based, luminescence, HEK293, lit1-tk-luc reporter; AID 652067, 2013; activation, % at 6.8 µM; HEK293 hcDAF-12 lit1-tk-luc reporter; 0% DMSO, 100% Δ7-dafachronic acid; 1.4% of 370,000 active;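 active = activation above the mean of all tested compounds plus 3 SD, cut at about 5.5% in these data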;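 also: 100% = response to 3 µM Δ7-dafachronic acid high control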
ssDAF12 agonist – S. stercoralis DAF-12 nuclear receptor activators, primary screen, cell-based, luminescence, HEK293, GRIP1 co-expression, lit1-tk-luc; 1% of 370,000 active; activation, % at 6.8 µM; HEK293 ssDAF-12/GRIP1 lit1-tk-luc reporter; % of 3 µM dafachronic acid response; AID 652126, 2013;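 active = activation above the mean over all tested compounds plus 3 SD, cut at about 0.9% in these data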;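 also: 0% = DMSO-only wells and 100% = 3 µM delta7-dafachronic acid wells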
DAX1 inh-1 – DAX1 (NR0B1) inhibitors, primary screen, cell-based, HEK293, Gal4-DAX1, luciferase luminescence; Nuclear receptor subfamily 0 group B member 1 (Homo sapiens), P51843; HEK293 Gal4-DAX1 luciferase reporter; inhibition, % at 6.75 µM; 0.99% of 340,000 active;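 active = inhibition above the mean over all tested compounds plus 3 SD, cut at about 4.2% in these data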;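 also: 0% = DAX1-transfected cells with DMSO and 100% = empty-vector control cells with DMSO; inhibition shows as a rise in luminescence from relieved DAX1 repression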
Target sequence (P51843 207-470 limits assumed): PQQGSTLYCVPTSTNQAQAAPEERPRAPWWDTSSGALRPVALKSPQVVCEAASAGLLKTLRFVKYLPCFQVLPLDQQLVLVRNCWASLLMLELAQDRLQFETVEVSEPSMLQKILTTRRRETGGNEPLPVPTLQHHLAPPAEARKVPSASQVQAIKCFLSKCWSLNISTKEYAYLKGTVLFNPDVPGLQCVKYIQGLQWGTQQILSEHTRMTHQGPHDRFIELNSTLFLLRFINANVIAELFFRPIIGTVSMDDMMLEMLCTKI
hgDAF12 agonist – H. glycines DAF-12 receptor agonists, primary screen, cell-based, luminescence, HEK293, GAL4 fusion, UAS-luciferase; Nuclear hormone receptor DAF-12 (Heterodera glycines), GAL4 fusion; HEK293 GAL4-hgDAF12 UAS-luciferase reporter, agonist luminescence; normalized to butyrate control; activation, % at 6.8 µM; 1.8% of 370,000 active; AID 687014, 2013;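 active = activation above a cutoff set at the mean of all screened compounds plus 3 SD, cut at about 10% in these data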;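 also: 0% = DMSO wells and 100% = sodium butyrate wells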
DAX1 inh-2 – DAX1 (NR0B1) inhibitors on StAR promoter, primary screen, cell-based, luminescence, SF-1 (NR5A1), full-length DAX-1. HEK293T StAR-luciferase reporter, SF-1/DAX-1 repression relief. AID 652010, 2013. inhibition, % at 6.8 µM. 1.1% of 370,000 active;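 active = inhibition above the mean over all tested compounds plus 3 SD, cut at about 3.6% in these data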;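 also: 0% = DAX-1 cells with DMSO and 100% = cells lacking DAX-1 with DMSO; higher inhibition means more luminescence from relief of DAX-1 repression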
The depositor's hits bear a star; . = not tested or not shown. Only some compounds are listed: those with a hit (about 4.5% of all), similar ones and a draw of the others.

SMILES	GAA850 FXN act	hcDAF-12 act	ssDAF12 agonist	DAX1 inh-1	hgDAF12 agonist	DAX1 inh-2
Cc1cccn2cc(-c3cc4ccccc4oc3=O)nc12	1.7	-1.2	-0.6	3.1	5.5	2.8
COc1cccc(NC(=O)/C=C/c2ccco2)c1	3.5	1.7	0.5	0.4	10.5*	4.0*
Clc1cccc(-c2nc3c4ccccc4ccn3c2Cc2ccccc2)c1	.	5.0	0.8	.	1.8	0.4
O=C(c1ccc2c3n(nc2c1)-c1ccccc1CO3)N1CCCCC1	4.1	6.5*	0.5	-1.5	10.7*	3.1
COc1ccc(CC(=O)N(CCC2=CCCCC2)c2c(N)n(Cc3ccccc3)c(=O)[nH]c2=O)cc1	-3.7	-2.0	-1.4	-1.4	-1.2	-2.6
O=C1CCC(C(=O)OCC(=O)Nc2ccc(SC(F)F)cc2)=NN1	1.5	-0.4	-0.4	0.3	-1.5	2.2
Cn1ccnc1SCC(=O)c1ccc2ccccc2c1	5.2	4.9	0.9	2.1	12.8*	3.5
COc1ccc(/C=C2\SC(=Nc3ccccc3OC)NC2=O)cc1	-4.2	-2.9	-1.6	4.3*	2.1	-1.4
COC(=O)C[C@@H]1C[C@@H]2c3cc(NS(=O)(=O)c4ccccc4)ccc3O[C@@H]2[C@@H](CO)O1	0.7	0.3	-1.5	1.1	12.8*	0.8
O=C(c1ccc(Br)s1)N1CCc2ccccc2C1	4.1	2.3	-0.6	1.9	2.3	3.9*
CCOc1ccccc1NC(=O)Nc1ccc2c(c1)CCC2	2.1	-0.6	-0.8	0.6	3.8	3.6*
Cc1cc(Nc2ccc(F)cc2F)n2ncnc2n1	0.5	-0.8	-1.3	4.9*	1.2	-0.1
CC1(C)CC(=O)c2sc(NC(=O)C3COc4ccccc4O3)nc2C1 (stereo not drawn)	1.8	1.5	1.6*	2.3	7.0	1.6
CCOC(=O)CCCNC(=O)OC1CC2CC1[C@H]1CCCCN1[C@H]2C (stereo partly drawn)	.	-2.2	-1.4	.	-0.1	0.5
Clc1ccc(-c2cnc(Oc3ccccc3)nc2)cc1	0.5	1.7	0.5	2.5	10.8*	3.1
O=C(OCC#CCSc1nnc(-c2cccc3ccccc23)o1)c1ccc(SC(F)(F)F)cc1	.	-2.8	-1.5	.	0.3	.
Cc1ccc2[nH]c3c(c2c1)CC/C(=C/c1ccccc1)C3=O	2.8	3.1	-0.2	1.7	2.6	1.1
Cc1ccc2nc3sc(C(=O)N4CCOCC4)c(N)c3cc2c1	-1.4	6.5*	0.7	1.3	8.6	3.7*
C[C@H]1C2CC(OC(=O)Nc3ccccc3C(F)(F)F)C(C2)[C@H]2CCCCN21 (stereo partly drawn)	.	-0.2	-0.7	.	0.6	0.8
CC(=O)Nc1nc(-c2ccc3ccccc3c2)cs1	3.0	4.9	-0.1	2.9	12.9*	2.0
O=C(NC1CCCCN(Cc2ccc(Cl)cc2)C1=O)c1ccccc1-c1ccc(Cl)c(Cl)c1 (stereo not drawn)	.	1.1	-1.6	.	-1.1	-0.1
Cc1ccc(C2=NN=C(NC(=O)C(F)(F)F)SC2)cc1	3.5	4.3	2.3*	0.1	12.2*	0.9
CCCC1CCC2(CCCN2CCOC(=O)Nc2ccc(OC)cc2)CC1 (stereo not drawn)	.	-1.4	-2.0	.	0.8	.
c1ccc(SCc2cc(-c3ccccc3)no2)cc1	5.4	3.8	0.0	3.9	8.2	1.5
O=C1CCCCCN1Cc1nnc(SCc2nc3ccccc3s2)n1-c1ccccn1	2.2	5.7*	1.9*	1.9	9.0	1.8
SMILES	GAA850 FXN act	hcDAF-12 act	ssDAF12 agonist	DAX1 inh-1	hgDAF12 agonist	DAX1 inh-2
Cc1ccc2oc(=O)c3cnn(CC(=O)N4CCc5ccccc5C4)c3c2c1	1.1	0.6	-1.1	6.3*	2.7	0.1
CCCn1nnc(NC(=O)c2cc(Br)ccc2OC)n1	3.0	-0.8	1.1*	0.7	1.0	0.1
COc1cccc(/C=C2/Sc3ccc(C(=O)NCCCN4CCCC4)cc3NC2=O)c1	2.6	-1.6	-0.6	1.4	0.5	3.7*
Cc1ccc(C(C[N+](=O)[O-])c2c(C)[nH]n(-c3ccccc3)c2=O)cc1 (stereo not drawn)	-4.4	1.1	-0.8	0.9	1.6	-0.2
CN1CCC(N[C@@H](Cc2c[nH]c3ccccc23)C(=O)NCCCc2ccccc2)(C(=O)NCCc2c[nH]c3ccccc23)CC1	.	6.3*	-0.8	.	3.4	.
Nc1c(-c2ccc(F)cc2)nc2ncccn12	.	-0.8	-0.7	.	-0.9	0.7
CC(=O)c1c(C)[nH]c(C(=O)N(CCc2ccccc2)Cc2ccccc2)c1C	-0.5	5.9*	-0.7	-0.7	-2.3	-0.4
FC(F)(F)c1ccccc1Cc1c(-c2ccc(Cl)cc2)nc2c3ccccc3ccn12	.	5.1	1.8*	.	0.6	0.9
CC(C)OP(=O)(O)C(C)NC(=O)OCc1ccccc1 (stereo not drawn)	.	-1.5	-0.6	.	-2.8	-0.4
O=C(CSc1ccccc1)Nc1ccc2c(c1)OCO2	3.1	1.0	-0.6	0.7	12.6*	1.2
O=C1CC2c3cc(Br)ccc3CCN2C(=O)CN1Cc1ccccc1 (stereo not drawn)	.	-2.2	-0.9	.	-2.4	-0.1
COc1ccc(C(=O)Nc2ccc(CN3CCS(=O)(=O)CC3)cc2)cc1	1.6	-0.4	-2.3	4.4*	-1.0	0.8
COCCNC(=O)c1ccc(CS(=O)(=O)c2ccc(OC)cc2)o1	0.4	-0.2	-0.6	5.2*	-3.8	-0.6
c1cncc(-c2nc(NCc3ccco3)c3ccccc3n2)c1	-1.7	1.4	-0.4	-0.3	1.1	-1.0
COc1cc(C(=O)NCc2ccc(OCCN(C)C)cc2)cc(OC)c1OC	3.6	-1.0	-0.1	0.3	1.1	-0.1
CCCn1nnc(NC(=O)c2cc3ccccc3o2)n1	5.3	3.5	-0.7	5.7*	9.3	2.7
N#CCCn1nc(-c2ccccc2)c2ccccc2c1=O	3.3	-1.4	-1.5	5.0*	-0.9	-0.4
C[C@H]1[C@@H](OC(=O)Nc2cccc(Cl)c2)CC[C@@]23CCCN2C(=O)CCC[C@@H]13	.	-1.3	-1.7	.	-3.7	.
O=C(NCC(c1ccco1)N1CCOCC1)c1ccc([N+](=O)[O-])cc1 (stereo not drawn)	-1.2	-1.3	-1.4	-0.3	-2.0	0.0
Cc1ccn2c(=O)nc(SCC(=O)c3ccc(Cl)cc3)nc2c1	1.0	-2.0	-0.8	0.3	0.9	0.1
Cn1c(NC(=O)c2ccco2)c(-c2ccccc2)c(=O)c2ccccc21	0.7	1.4	-0.5	4.2*	0.1	-0.2
